Results as given in the antibiotic and cytotoxicity screens of Wong et al. (2023).
Screen size: about 39,000 compounds; about 3,300 (8.5%) were called active. The entries come from a sample that favours actives as a whole.

Tested on: HepG2
Assay: cytotoxicity call (relative viability < 0.9)
Details: 10 µM

Structure (SMILES)	cytotoxicity call
C[C@@H]1CCCCO[C@@H](CN(C)Cc2ccc(C(F)(F)F)cc2)[C@@H](C)CN([C@@H](C)CO)C(=O)c2cc(NS(=O)(=O)c3cccs3)ccc2O1	active
COc1ccc([Si](C)(C)[C@@H]2[C@@H](CCO)O[C@]3(C(=O)N(Cc4ccccc4)c4ccc(N5CCCCC5=O)cc43)[C@H]2C)cc1	inactive
O=C(/C=C/c1ccc(CNc2ccc([C@H]3O[C@@H](CSc4ccncc4)C[C@H](c4ccccc4)O3)cc2)cc1)NO	active
COCC#Cc1cnc2c(c1)C(=O)N([C@H](C)CO)C[C@@H](C)[C@H](CN(C)C(=O)c1cnccn1)O2	inactive
COc1ccc(NC(=O)N(C)C[C@@H]2Oc3ncc(C#C[C@@H](C)O)cc3C(=O)N([C@@H](C)CO)C[C@@H]2C)cc1	inactive
COc1ccc([Si](C)(C)[C@@H]2[C@@H](CCO)O[C@]3(C(=O)N(Cc4cccc(N5CCCCC5=O)c4)c4ccccc43)[C@H]2C)cc1	inactive
O=C(C[C@@H]1CC[C@@H](NC(=O)c2cccnc2)[C@H](CO)O1)NCCN1CCCCC1	inactive
C[C@@H]1CN([C@@H](C)CO)C(=O)c2cc(NC(=O)Cc3cn(C)c4ccccc34)ccc2O[C@@H]1CN(C)CC1CCCCC1	inactive
O=C(CN1CCOCC1)N[C@H]1CC[C@H](CCn2cc(C3CCCC3)nn2)O[C@@H]1CO	inactive
C[C@H]1CN([C@@H](C)CO)C(=O)c2cc(C#CCN(C)C)cnc2O[C@@H]1CN(C)Cc1ccc(C(=O)O)cc1	inactive
Cn1cnc(S(=O)(=O)N[C@@H]2C=C[C@@H](CC(=O)Nc3ccccc3)O[C@@H]2CO)c1	inactive
C[N+](C)(C)CCCCCCNC(=O)[C@H]1C[C@H]2C(=O)N3CCC[C@H]3C(=O)N2[C@H]1c1cccc(OCCO)c1	inactive
C[C@H]1CCCCO[C@H](CN(C)C(=O)NC2CCCCC2)[C@@H](C)CN([C@@H](C)CO)C(=O)c2cc(NC(=O)c3ccncc3)ccc2O1	inactive
CCc1nc2ccc(C(=O)N3CCN(S(=O)(=O)CC)CC3)cn2c1N(C=O)Cc1ccc(OC)cc1	inactive
CN1C(=O)c2cc(NC(=O)C3CCOCC3)ccc2OC[C@H]2O[C@H](CC(=O)NCCc3ccncc3)CC[C@H]21	inactive
COc1ccc(S(=O)(=O)Nc2ccc3c(c2)CC(=O)N([C@H](C)CO)C[C@@H](C)[C@H](CN(C)Cc2ccc(Cl)c(Cl)c2)O3)cc1	active
O=C(C[C@H]1CC[C@H]2[C@@H](COC[C@@H](O)CN2S(=O)(=O)c2ccc(F)cc2)O1)NCCN1CCCCC1	inactive
CC(=O)OC[C@H]1O[C@@H](NC(N)=O)[C@H](OC(C)=O)[C@@H](OC(C)=O)[C@@H]1OC(C)=O	inactive
COCC(=O)N1C[C@H](C)[C@H](OC)CN(C)C(=O)c2cc(NC(=O)c3ccc(OC)cc3)ccc2OC[C@H]1C	inactive
O=C(ON1C(=O)CCC1=O)c1ccccc1	inactive
C=CCC[C@@H](Cc1ccc(F)cc1)C(=O)OC[C@@H](Cc1c[nH]c2ccccc12)NC(=O)[C@H](CC=C)CC(=O)N(CCO)Cc1ccccc1	active

Structure (SMILES)	cytotoxicity call
C[C@@H]1CN([C@@H](C)CO)C(=O)c2c(c3ccccc3n2C)-c2ccccc2CO[C@H]1CN(C)CC1CCCCC1	inactive
C[C@H](CO)N1C[C@H](C)[C@@H](CN(C)S(=O)(=O)c2cn(C)cn2)OCc2ccccc2-c2c(n(C)c3ccccc23)C1=O	inactive
COc1ccccc1CNC(=O)C[C@H]1C[C@@H]2c3cc(NS(=O)(=O)c4ccc(F)cc4)ccc3O[C@@H]2[C@H](CO)O1	inactive
C[C@@H]1CN([C@H](C)CO)C(=O)c2cccc(NC(=O)c3ccncc3)c2O[C@H]1CN(C)Cc1ccncc1	inactive
COc1ccc(NC(=O)Nc2cccc3c2O[C@H](CN(C)S(=O)(=O)c2cn(C)cn2)[C@H](C)CN([C@@H](C)CO)C3=O)cc1	inactive
C[C@@H]1CN([C@H](C)CO)C(=O)c2cc(NS(=O)(=O)c3ccc(F)cc3)ccc2O[C@@H]1CN(C)S(=O)(=O)c1cccs1	inactive
NCc1cccc2c1OCC2	inactive
O=C(Nc1ccc2c(c1)[C@@H]1C[C@@H](CC(=O)N3CCc4ccccc4C3)O[C@H](CO)[C@@H]1O2)C1CCOCC1	inactive
C[C@@H]1CN([C@@H](C)CO)C(=O)c2cc(NC(=O)NC3CCCCC3)ccc2O[C@@H](C)CCCCO[C@H]1CN(C)C(=O)Nc1ccc2c(c1)OCO2	active
C[C@@H]1CCCCO[C@@H](CN(C)Cc2ccc3c(c2)OCO3)[C@@H](C)CN([C@@H](C)CO)C(=O)c2cc(NS(=O)(=O)c3ccc(Cl)cc3)ccc2O1	active
COCc1cn(CC[C@H]2CC[C@@H](NC(=O)CCN3CCCCC3)[C@@H](CO)O2)nn1	inactive
C[C@@H]1CCCCO[C@@H](CN(C)C(=O)Nc2ccc(C(F)(F)F)cc2)[C@H](C)CN([C@@H](C)CO)C(=O)c2cc(NS(=O)(=O)c3ccccc3)ccc2O1	inactive
Cc1cc(=O)n2ncnc2[nH]1	inactive
COCC(=O)N(C)C[C@@H]1Oc2cc(-c3ccc(C#N)cc3)ccc2S(=O)(=O)N([C@H](C)CO)C[C@H]1C	inactive
O=C(NC1CCN(CCCCC2(C(=O)NCC(F)(F)F)c3ccccc3-c3ccccc32)CC1)c1ccccc1-c1ccc(C(F)(F)F)cc1	active
C[C@H]1CN([C@@H](C)CO)C(=O)Cc2cc(N(C)C)ccc2O[C@@H]1CN(C)S(=O)(=O)c1ccc(Cl)cc1	inactive
C[C@H](CO)N1C[C@H](C)[C@H](CN(C)C(=O)Nc2ccc(F)cc2)Oc2ccc(NC(=O)Nc3ccc(C(F)(F)F)cc3)cc2CC1=O	inactive
C[C@@H]1CN([C@@H](C)CO)C(=O)Cc2cc(NC(=O)Cc3ccccc3)ccc2O[C@@H]1CN(C)Cc1ccc(Oc2ccccc2)cc1	active
C[C@@H]1CN([C@H](C)CO)C(=O)Cc2cc(NC(=O)Nc3ccc(C(F)(F)F)cc3)ccc2O[C@H]1CN(C)CC1CCCCC1	active
COc1cc(OC)nc([C@@H](NC(=O)C2CCN(Cc3ccc(Oc4ccccc4)cc3)CC2)c2ccccc2C)n1	active
C[C@@H]1CN([C@H](C)CO)C(=O)c2cccc(NC(=O)c3ccc(-c4nccs4)cc3)c2O[C@@H]1CN(C)CC1CCCCC1	inactive

Structure (SMILES)	cytotoxicity call
CNC[C@@H]1Oc2ccc(NC(=O)Cn3cnnn3)cc2CC(=O)N([C@@H](C)CO)C[C@H]1C	active
C=CCOC(=O)[C@@H]1[C@H]2C(=O)O[C@H](c3ccccc3)[C@H](c3ccccc3)N2[C@H](c2ccc(OCCOC(=O)[C@@H]3C[C@@H]4C(=O)NCC(=O)N4[C@@H]3c3cccc(OCCO)c3)cc2)[C@@]12C(=O)Nc1ccccc12	inactive
CN1CCN(C(c2ccccc2)c2ccccc2)CC1	inactive
CN(C)CCCNC(=O)C[C@@H]1CC[C@@H]2[C@H](COc3ccc(NC(=O)c4ccccc4F)cc3C(=O)N2C)O1	inactive
O=C(CCCCC(=O)N/N=C/[C@H](O)[C@@H](O)[C@H](O)[C@H](O)CO)NO	inactive
Cc1ccc(F)c(S(=O)(=O)N2[C@@H]3CC[C@@H](C3)[C@H]2c2nc3cccc(OCc4ccc(F)cc4)c3[nH]2)c1	active
C[C@H](CO)N1C[C@H](C)[C@H](CN(C)S(=O)(=O)c2ccc(F)cc2)OCCCC[C@H](C)Oc2ccc(NC(=O)c3ccccc3)cc2C1=O	inactive
COc1cc2c(cc1OC)C1C(=O)c3ccc4c(c3OC1CO2)C=CC(C)(C)O4 (stereo not drawn)	active
COc1ccc(CN(C)C[C@H]2OCCCC[C@H](C)Oc3ccc(NC(=O)Nc4cccc5ccccc45)cc3C(=O)N([C@H](C)CO)C[C@H]2C)cc1	inactive
O=C(C[C@H]1C[C@@H]2c3cc(NS(=O)(=O)c4ccc(F)cc4)ccc3O[C@@H]2[C@@H](CO)O1)NCc1cccnc1	inactive
C[C@H]1CCCn2nncc2COCCNC1=O	inactive
C[C@H](CO)N1C[C@H](C)[C@@H](CN(C)S(C)(=O)=O)Oc2ccc(NC(=O)C3CCCCC3)cc2CC1=O	inactive
C[C@@H]1CN([C@H](C)CO)C(=O)c2c(c3ccccc3n2C)-c2ccccc2CO[C@@H]1CN(C)S(=O)(=O)c1ccc(C(F)(F)F)cc1	inactive
C[C@H]1CN([C@@H](C)CO)C(=O)c2cc(NC(=O)Nc3ccccc3)ccc2O[C@H]1CN(C)Cc1ccc(Cl)c(Cl)c1	active
C[C@H]1CN([C@@H](C)CO)C(=O)c2cccc(NC(=O)c3ccncc3)c2O[C@H]1CN(C)S(=O)(=O)c1cccs1	inactive
Cc1noc(C)c1NC(=O)N(C)C[C@@H]1Oc2c(NC(=O)NC(C)C)cccc2C(=O)N([C@@H](C)CO)C[C@@H]1C	inactive
O=C(C[C@@H]1C=C[C@H](NC(=O)C2CCC2)[C@H](CO)O1)NCCCN1CCOCC1	inactive
C[C@H](CO)N1C[C@H](C)[C@@H](CN(C)Cc2ccccc2)OCCCC[C@H](C)Oc2ccc(NC(=O)NC3CCCCC3)cc2C1=O	inactive
COc1ccc(CN(C)C[C@H]2Oc3ccc(NS(=O)(=O)c4cn(C)cn4)cc3CC(=O)N([C@@H](C)CO)C[C@H]2C)cc1	inactive
C[C@@H]1CCCCO[C@@H](CN(C)Cc2ccc3c(c2)OCO3)[C@@H](C)CN([C@H](C)CO)C(=O)c2cc(NS(=O)(=O)c3ccc(Cl)cc3)ccc2O1	active
COc1c(O)cc2c(c1O)[C@@H]1O[C@H](CO)[C@@H](O)[C@H](O)[C@H]1OC2=O	inactive
